Source: PubChem BioAssay
Results filed as inconclusive are left out. For some of these results: Potency and affinity values are given separately. Active and inactive are the calls of the source.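 The calls were made as follows, unless noted: active = thallium flux through the channel raised or lowered by more than 3 SD from vehicle-only wells, actives on both sides; inactive = the rest.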

Assays:
[1] = growth inhibition of DIPG glioma cells, dose response, cell-based, SU-DIPG-XIII, MIPE4.0, CellTiter-Glo, qHTS (AID 1347061; cut-off not given, nearly all actives have AC50 up to about 37 µM;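 also: cells exposed to compound for 48 hours before readout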); settings: SU-DIPG-XIII viability, CellTiter-Glo ATP luminescence
[2] = growth inhibition of DIPG glioma cells, dose response, cell-based, SU-DIPG-IV, MIPE4.0, CellTiter-Glo, qHTS (AID 1347063; cut-off not given, nearly all actives have AC50 up to about 30 µM;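 also: compound exposure lasted 48 hours before the viability readout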); settings: SU-DIPG-IV viability, CellTiter-Glo ATP luminescence
[3] = SU-DIPG-VI glioma cell viability, MIPE4.0 library, CellTiter-Glo luminescence, qHTS (AID 1347066; cut-off not given, nearly all actives have AC50 up to about 30 µM;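 also: cells exposed to compound for 48 hours before readout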); settings: CellTiter-Glo ATP luminescence
[4] = growth inhibition of DIPG glioma cells, dose response, cell-based, SU-DIPG-XVII, MIPE5.0, CellTiter-Glo, qHTS (AID 1347060; cut-off not given, nearly all actives have AC50 up to about 26 µM;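 as to AC50: cells exposed to compound for 48 hours before viability readout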); settings: SU-DIPG-XVII viability, CellTiter-Glo ATP luminescence
[5] = JHH-DIPG-1 glioma cell viability, MIPE5.0 library, CellTiter-Glo luminescence, qHTS (AID 1347067; cut-off not given, nearly all actives have AC50 up to about 26 µM;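 also: cells exposed to compound for 48 hours before readout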); settings: JHH-DIPG-1 glioma viability, CellTiter-Glo ATP luminescence
[6] = SU-DIPG-XXV glioma cell viability, MIPE5.0 library, qHTS (AID 1347068; cut-off not given, nearly all actives have IC50 up to about 30 µM;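 as to IC50: cells exposed to compound for 48 hours before viability readout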)
[7] = tested on: Hepatitis C virus NS3 helicase; assay: HCV NS3 helicase inhibitors, primary screen, biochemical, fluorescence polarization, LOPAC1280 library (AID 687035; in the data active = inhibition above about 37%); settings: Purified HCV NS3 helicase, Cy5-dT15 ssDNA binding fluorescence polarization; stronger effect = higher value; concentration not given here
[8] = Cy5 fluorescence quenching or enhancement artefacts, artefact control for HCV NS3 helicase inhibitor project, biochemical, LOPAC1280 (AID 687037; call rule not given here); settings: Cy5-DNA-NS3h complex fluorescence interference counterscreen
[9] = tested on: Aerobactin synthetase IucA (Klebsiella pneumoniae); assay: IucA aerobactin synthetase inhibitors, biochemical, Tocris library, absorbance (AID 1345561; call rule not given here;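 also: 100% = enzyme without compound and 0% = no enzyme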); settings: purified IucA enzyme assay, absorbance (OD) read-out; stronger effect = lower value;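 tested at 8 µM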
[10] = phospholipid biosynthesis inhibitors in animal cells, primary screen, cell-based, LOPAC library, screen 4 (AID 1347384; call rule not given here); settings: phospholipid biosynthesis inhibition screen, at 10 µM
[11] = reducers of polyQ inclusions in PC12 cells, cell-based, NGF-treated PC12, GFPQ80 (AID 1614); settings: PC12 NGF-treated GFP-polyQ80 inclusion reduction;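 also: lower means fewer inclusions and 0 means no inclusions at all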
[12] = antimalarial activity against Dd2 strain (AID 2302;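 active = growth inhibition above 50% at the single 2 µM test dose, taken to imply half-maximal potency below 2 µM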;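 also: 0% = DMSO untreated growth and 100% = chloroquine plus artemisinin killed control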); settings: P. falciparum Dd2 in RBCs, LDH growth readout, 72 h; at 2 µM; stronger effect = higher value
[13] = molecular target: Calcium-dependent protein kinase 1 (Plasmodium falciparum (isolate 3D7)) (UniProt P62344); assay: PfCDPK1 kinase inhibitors, biochemical, TCAMS library (AID 1159585; cut-off not given, nearly all actives have IC50 up to about 0.98 µM;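 also: inhibitors leave more ATP so luminescence rises with inhibition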); settings: recombinant PfCDPK1, Kinase-Glo ATP depletion luminescence
Sequence of Calcium-dependent protein kinase 1 (Plasmodium falciparum (isolate 3D7)) (P62344 whole entry, looked up): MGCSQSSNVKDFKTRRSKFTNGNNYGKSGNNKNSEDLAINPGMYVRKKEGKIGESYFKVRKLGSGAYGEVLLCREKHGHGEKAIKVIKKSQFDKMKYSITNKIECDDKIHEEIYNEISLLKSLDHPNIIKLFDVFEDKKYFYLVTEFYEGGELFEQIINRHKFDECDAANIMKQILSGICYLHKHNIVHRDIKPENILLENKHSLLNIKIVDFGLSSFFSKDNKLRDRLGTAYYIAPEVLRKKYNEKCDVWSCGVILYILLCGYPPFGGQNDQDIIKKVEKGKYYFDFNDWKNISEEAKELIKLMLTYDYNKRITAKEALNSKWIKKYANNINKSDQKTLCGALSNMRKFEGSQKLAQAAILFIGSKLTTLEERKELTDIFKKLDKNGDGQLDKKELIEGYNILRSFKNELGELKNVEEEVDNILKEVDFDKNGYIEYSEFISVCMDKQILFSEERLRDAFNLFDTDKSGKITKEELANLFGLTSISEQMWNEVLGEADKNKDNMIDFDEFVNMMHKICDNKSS

[14] = molecular target: Plasmodium falciparum protein kinase 6 (PK6, PF3D7_1337100) (UniProt Q8IDW1); assay: PfPK6 kinase inhibitors, biochemical, TCAMS library (AID 1159586; call rule not given here); settings: recombinant PfPK6, Kinase-Glo ATP depletion luminescence
Sequence of Plasmodium falciparum protein kinase 6 (PK6, PF3D7_1337100) (Q8IDW1 1-305): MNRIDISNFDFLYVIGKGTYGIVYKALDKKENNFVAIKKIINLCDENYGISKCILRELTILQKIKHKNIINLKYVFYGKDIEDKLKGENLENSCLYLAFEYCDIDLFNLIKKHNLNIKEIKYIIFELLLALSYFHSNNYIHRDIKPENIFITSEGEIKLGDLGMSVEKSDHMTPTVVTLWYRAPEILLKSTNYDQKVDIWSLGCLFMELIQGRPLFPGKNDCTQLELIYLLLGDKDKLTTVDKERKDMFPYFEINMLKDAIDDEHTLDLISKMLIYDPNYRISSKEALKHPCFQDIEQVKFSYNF

[15] = molecular target: Protein kinase 7 (PK7), Plasmodium falciparum 3D7 (PF3D7_0213400) (UniProt Q7YTF7); assay: inhibition of Plasmodium PK7 catalytic activity – biochemical, TCAMS antimalarial set, Kinase-Glo luminescence (AID 1159587; call rule not given here); settings: recombinant PfPK7, Kinase-Glo ATP depletion luminescence
Sequence of Protein kinase 7 (PK7), Plasmodium falciparum 3D7 (PF3D7_0213400) (Q7YTF7 1-343): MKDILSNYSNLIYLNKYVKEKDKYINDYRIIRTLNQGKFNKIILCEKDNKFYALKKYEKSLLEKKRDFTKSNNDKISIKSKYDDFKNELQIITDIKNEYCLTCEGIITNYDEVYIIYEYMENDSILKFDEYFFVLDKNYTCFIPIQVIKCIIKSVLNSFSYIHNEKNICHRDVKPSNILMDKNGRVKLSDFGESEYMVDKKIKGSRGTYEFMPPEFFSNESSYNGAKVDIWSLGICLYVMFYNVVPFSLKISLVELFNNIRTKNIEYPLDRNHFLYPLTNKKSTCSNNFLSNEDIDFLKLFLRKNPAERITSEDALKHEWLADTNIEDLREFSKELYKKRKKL

[16] = molecular target: Calcium-dependent protein kinase 4 (Plasmodium falciparum (isolate 3D7)) (UniProt Q8IBS5); assay: PfCDPK4 kinase inhibitors, biochemical, TCAMS library (AID 1159588; cut-off not given, nearly all actives have IC50 up to about 0.91 µM); settings: recombinant PfCDPK4, Kinase-Glo ATP depletion luminescence
Sequence of Calcium-dependent protein kinase 4 (Plasmodium falciparum (isolate 3D7)) (Q8IBS5 whole entry, looked up): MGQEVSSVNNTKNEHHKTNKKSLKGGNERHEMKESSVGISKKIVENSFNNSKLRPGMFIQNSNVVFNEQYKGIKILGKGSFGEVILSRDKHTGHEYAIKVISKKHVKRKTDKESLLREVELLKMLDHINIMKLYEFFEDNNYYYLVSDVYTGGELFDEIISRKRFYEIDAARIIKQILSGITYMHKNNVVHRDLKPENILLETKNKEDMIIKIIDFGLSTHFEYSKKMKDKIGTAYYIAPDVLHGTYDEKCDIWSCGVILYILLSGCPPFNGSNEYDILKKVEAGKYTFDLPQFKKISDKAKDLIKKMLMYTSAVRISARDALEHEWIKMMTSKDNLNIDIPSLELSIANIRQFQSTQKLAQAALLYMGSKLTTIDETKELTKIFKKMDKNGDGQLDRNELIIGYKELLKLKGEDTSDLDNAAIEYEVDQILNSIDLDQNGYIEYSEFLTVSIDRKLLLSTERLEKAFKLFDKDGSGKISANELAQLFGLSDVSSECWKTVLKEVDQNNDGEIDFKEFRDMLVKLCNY

F380Y/beta1 = assay: modulators of BK channel variants, profiling panel, selectivity assay, cell-based, U2OS BacMam, thallium flux, beta subunits (AID 1259406); settings: at 30 µM;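 also: initial slope of Thallos dye fluorescence rise after thallium is added; log ratio against the mean of 0.3% DMSO vehicle wells on the same plate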
F380Y/beta4 = assay: as above; settings: at 30 µM
R275C/beta4 = assay: as above; settings: at 30 µM
R275C/Slo1WT/beta2 = assay: as above; settings: at 30 µM

COc1ccc2c(c1OC)CN1CCc3cc4c(cc3C1C2)OCO4 (stereo unspecified)
active: AC50 [2] 16600 nM
inactive: outcome [1] | outcome [3]

CN(C)CCc1ccc(O)cc1
inactive: outcome [1] | outcome [2] | outcome [3]

COc1cccc2c1C(=O)c1c(O)c3c(c(O)c1C2=O)C[C@@](O)(C(=O)CO)CC3OC1CC(N2CCOC(OC)C2)C(O)C(C)O1 (stereo partly specified)
active: AC50 [4] 4.17 nM | AC50 [5] 14.8 nM | IC50 [6] 332 nM

CN1C[C@H](CNC(=O)OCc2ccccc2)C[C@@H]2c3cccc4c3c(cn4C)C[C@H]21
inactive: inhibition [7] -2% | fluorescence ratio (interference) [8] 1 | remaining activity [9] 86.6% | outcome [10]

COc1ccc2c(c1OC)C(=O)O[C@H]2[C@@H]1c2cc3c(cc2CCN1C)OCO3
inactive: inhibition [7] -3% | fluorescence ratio (interference) [8] 1 | outcome [10]

C=C[C@H]1CN2CC[C@H]1C[C@H]2[C@H](O)c1ccnc2ccccc12
2: inclusion score [11]
inactive: growth inhibition [12] 3% | outcome [13] | outcome [14] | outcome [15] | outcome [16]

FC(F)(F)c1cccc(N2CCNCC2)c1
2: inclusion score [11]

Clc1ccc(COC(Cn2ccnc2)c2ccc(Cl)cc2Cl)c(Cl)c1 (stereo unspecified)
active: log fold change Tl+ flux (F380Y/beta4) -0.445
inactive: log fold change Tl+ flux (F380Y/beta1) -0.101 | log fold change Tl+ flux (R275C/beta4) 0.0768 | log fold change Tl+ flux (R275C/Slo1WT/beta2) 0.0237

CC[C@@H](CO)NC(=O)[C@@H]1C=C2c3cccc4[nH]cc(c34)C[C@H]2N(C)C1
2: inclusion score [11]
inactive: inhibition [7] -5% | fluorescence ratio (interference) [8] 1 | remaining activity [9] 127% | outcome [10]

CC(C)CC(N(C)C)C1(c2ccc(Cl)cc2)CCC1 (stereo unspecified)
active: AC50 [1] 23500 nM
inactive: outcome [4] | outcome [2] | outcome [3] | outcome [5] | outcome [6]

COc1ccc(C[C@H]2NC[C@H](O)[C@H]2OC(C)=O)cc1
active: growth inhibition [12] 98%
inactive: outcome [13] | outcome [14] | outcome [15] | outcome [16] | remaining activity [9] 125%

C=C[C@H]1CN2CC[C@H]1C[C@@H]2[C@@H](O)c1ccnc2ccccc12
inactive: growth inhibition [12] 2% | outcome [13] | outcome [14] | outcome [15] | outcome [16]

O=C1CC[C@@]2(O)[C@H]3Cc4ccc(O)c5c4[C@@]2(CCN3CC2CC2)[C@H]1O5
inactive: outcome [4] | outcome [1] | outcome [2] | outcome [3] | outcome [5] | outcome [6] | log fold change Tl+ flux (F380Y/beta1) -0.0461 | log fold change Tl+ flux (F380Y/beta4) -0.0353 | log fold change Tl+ flux (R275C/beta4) -0.0587 | log fold change Tl+ flux (R275C/Slo1WT/beta2) 0.0463

CC[C@@]1(O)C(=O)OCc2c1cc1n(c2=O)Cc2cc3ccccc3nc2-1
inactive: inhibition [7] 0% | fluorescence ratio (interference) [8] 1 | remaining activity [9] 122% | outcome [3] | outcome [6] | outcome [10]
active: AC50 [4] 16.6 nM | AC50 [2] 46.9 nM | AC50 [5] 1480 nM

c1ccc2c3c([nH]c2c1)CNCC3
inactive: log fold change Tl+ flux (F380Y/beta1) -0.00595 | log fold change Tl+ flux (F380Y/beta4) -0.0163 | log fold change Tl+ flux (R275C/beta4) -0.016 | log fold change Tl+ flux (R275C/Slo1WT/beta2) -0.0345

COc1cc2c(cc1OC)[C@@]13CCN4CC5=CCO[C@H]6CC(=O)N2[C@H]1[C@H]6[C@H]5C[C@H]43
inactive: log fold change Tl+ flux (F380Y/beta1) -0.0206 | log fold change Tl+ flux (F380Y/beta4) 0.0166 | log fold change Tl+ flux (R275C/beta4) -0.00487 | log fold change Tl+ flux (R275C/Slo1WT/beta2) -0.0314

NC(=O)CS(=O)C(c1ccccc1)c1ccccc1 (stereo unspecified)
inactive: log fold change Tl+ flux (F380Y/beta1) 0.0487 | log fold change Tl+ flux (F380Y/beta4) 0.00509 | log fold change Tl+ flux (R275C/beta4) 0.0208 | log fold change Tl+ flux (R275C/Slo1WT/beta2) 0.0297

O=c1ccc2cc(O[C@@H]3O[C@H](CO)[C@@H](O)[C@H](O)[C@H]3O)c(O)cc2o1
2: inclusion score [11]

C=CCN1CC[C@]23c4c5ccc(O)c4O[C@H]2C(=O)CC[C@@]3(O)[C@H]1C5
inactive: remaining activity [9] 101% | log fold change Tl+ flux (F380Y/beta1) 0.0814 | log fold change Tl+ flux (F380Y/beta4) 0.0525 | log fold change Tl+ flux (R275C/beta4) 0.00421 | log fold change Tl+ flux (R275C/Slo1WT/beta2) 0.0157

Cc1nccc2c1[nH]c1ccccc12
inactive: inhibition [7] -1% | fluorescence ratio (interference) [8] 1 | remaining activity [9] 108% | outcome [10]

CC[C@H]1CN2CC[C@H]1C[C@@H]2[C@@H](O)c1ccnc2ccc(OC)cc12
inactive: outcome [13] | outcome [14] | outcome [15] | outcome [16]
active: growth inhibition [12] 95%

O=c1c2ccccc2[se]n1-c1ccccc1
inactive: inhibition [7] -2% | fluorescence ratio (interference) [8] 1

COc1ccc2[nH]cc(CCN)c2c1
inactive: inhibition [7] -2% | fluorescence ratio (interference) [8] 1 | outcome [10] | log fold change Tl+ flux (F380Y/beta1) 0.0119 | log fold change Tl+ flux (F380Y/beta4) -0.0167 | log fold change Tl+ flux (R275C/beta4) 0.0135 | log fold change Tl+ flux (R275C/Slo1WT/beta2) 0.00615

CC1=NCCc2c1[nH]c1cc(O)ccc21
2: inclusion score [11]

C[C@H](N)[C@H](O)c1ccc(O)c(O)c1
2: inclusion score [11]
